# Screening data as filed in PubChem BioAssay.
# Only some compounds are listed: those with a hit (about 9.2% of all), similar ones and a draw of the others.
# HttQ103 aggreg: mutant huntingtin aggregation inhibition; PC12 HttQ103-GFP aggregates, Acumen cytometry, 40 h; Potency, µM (doses to about 46.1 µM), for inactives: at the top dose activity change, negative = inhibition, usual class: inhibitors; 1.1% of 220,000 active; active = well fitted curve in the direction sought with a large enough effect; inconclusive = small, poorly fitted or top-dose-only effect, or another doubt; inactive = no such curve, though single readings can be large; an effect the other way counts as inactive or inconclusive; note: % is set by controls: 0 for no effect and ±100 for the full control effect; nearly all actives have a fitted effect of over 60% in size
#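 Inducible Q103 Huntingtin exon 1–GFP PC12 line, 1500 cells/well in phenol red free DMEM with 5% equine and 5% calf serum. Tebufenozide 100 nM induced expression; compounds titrated; aggregates quantified by cytometry.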
# HPGD block: blocks human HPGD enzyme activity. 4.3% of 150,000 active. P15428. Potency, µM, for inactives: top-dose activity change, negative = inhibition, hits mostly inhibitors. purified HPGD, NADH fluorescence kinetic, PGE2 substrate. AID 894; note: % is set by controls: 0 for no effect and ±100 for the full control effect
# Target sequence (P15428 whole entry, looked up): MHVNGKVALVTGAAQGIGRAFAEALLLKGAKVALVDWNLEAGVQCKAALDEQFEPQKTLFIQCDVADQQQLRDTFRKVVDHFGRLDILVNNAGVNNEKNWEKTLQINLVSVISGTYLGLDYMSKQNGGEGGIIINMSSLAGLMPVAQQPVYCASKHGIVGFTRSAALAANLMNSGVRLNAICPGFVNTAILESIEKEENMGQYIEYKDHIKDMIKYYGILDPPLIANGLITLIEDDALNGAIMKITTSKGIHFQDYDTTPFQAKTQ
#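 20 nM HPGD preincubated 15 min at room temperature with compound in 50 mM Tris-HCl pH 8, 0.01% Tween 20. Started with 1 mM NAD+ and 30 uM prostaglandin E2; NADH fluorescence (360/450 nm) read 5 times over 30-s intervals, last minus first.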
# ALDH1A1 block: ALDH1A1 (human) enzyme inhibition | P00352 | Purified ALDH1A1, NADH fluorescence, propionaldehyde substrate | Potency, µM (series often up to 75.3 µM), without a hit: at the highest dose activity, negative = inhibition, hits mostly inhibitors | 7.3% of 220,000 active | AID 1030;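 note: plate controls were no enzyme wells and a reference inhibitor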
# Lamin A splicing: LMNA splicing modulation; 0.01% of 200,000 active; AID 1487; HeLa LMNA splicing GFP/RFP minigene ratio, 48 h; Potency, µM (doses to about 46.1 µM), without a hit: at the top dose ratio change, negative = inhibition, usual class: inhibitors; active = well fitted inhibition curve with a large enough effect in the signal ratio, with a control signal flat, not every such curve was filed as active; inconclusive = small, poorly fitted or top-dose-only effect, or effect the other way, or a change in a side signal; the % refers to the signal ratio; note: % is set by controls: 0 for no effect and ±100 for the full control effect
#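 S3 HeLa stable clones carrying a lamin A-EGFP splicing minigene plus DsRed2 were seeded at 600 cells/well in Opti-MEM with 2% FBS, pin-dosed and incubated 48 h at 37°C. Acumen cytometry (488 nm) gave the GFP/RFP total-intensity ratio.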
# KDM4E inh: JMJD2E (human) inhibition | JMJD2E catalytic domain, FDH-coupled NADH fluorescence (FDH is formaldehyde dehydrogenase) | Potency, µM (top dose mostly 57.1 µM), for inactives: top-dose activity change, negative = inhibition, hits mostly inhibitors | B2RXH2 | AID 2147 | 1.6% of 230,000 active;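 note: 0% = wells with enzyme and -100% = buffer wells without enzyme; nearly all actives have a fitted effect of over 50% in size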
# Target sequence (B2RXH2 1-337 limits assumed): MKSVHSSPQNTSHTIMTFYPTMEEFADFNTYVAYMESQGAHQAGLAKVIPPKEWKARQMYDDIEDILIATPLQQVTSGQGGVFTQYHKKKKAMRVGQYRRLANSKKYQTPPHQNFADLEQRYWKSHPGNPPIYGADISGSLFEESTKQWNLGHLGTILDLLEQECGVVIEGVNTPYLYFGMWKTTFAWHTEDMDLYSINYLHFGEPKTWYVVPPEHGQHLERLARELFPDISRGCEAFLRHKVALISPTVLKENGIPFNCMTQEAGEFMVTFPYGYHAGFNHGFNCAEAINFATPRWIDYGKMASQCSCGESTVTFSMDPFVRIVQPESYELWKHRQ
# HTT ATP protect: Huntington cell model cytoprotection by ATP luminescence; 0.14% of 230,000 active; AID 1471; Potency, µM (doses to about 56.4 µM), for inactives: cytoprotection (ATP increase), hits mostly activators; PC12 HTT-Q103 induced, cytoprotection, ATP luminescence, 40 h; active = well fitted curve in the direction sought with a large enough effect; inconclusive = small, poorly fitted or top-dose-only effect, or another doubt; inactive = no such curve, though single readings can be large; an effect the other way counts as inactive or inconclusive; note: % of control where 0% means no effect; nearly all actives have a fitted effect of over 45% in size
#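 PC12 cells with ecdysone-inducible HTT exon 1 Q103-GFP, induced with 100 nM tebufenozide and co-treated with library compounds in a dose series (1536-well, 1500 cells/well). Cytoprotection read as ATP content by ATPlite luminescence.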
# Active calls of the source: *; ? = inconclusive; / = no result given; ! = a repeat was not active; [ ] = another dose, or the depositor's remark. Unless noted, calls come from the whole dose curve; as a rule, active = well fitted inhibition curve with a large enough effect (not every such curve was filed as active); inconclusive = small, poorly fitted or top-dose-only effect, or another doubt; inactive = no such curve, though single readings can be large or run the other way. Potency is the fitted concentration of half-maximal effect.
SMILES,HttQ103 aggreg,HPGD block,ALDH1A1 block,Lamin A splicing,KDM4E inh,HTT ATP protect
CCC(C(=O)Nc1ccsc1C(=O)OC)c1ccccc1 (centres undefined),-6%[9.22 µM],/,11µM*,/,-2%,-70%
COc1ccc(S(=O)(=O)N2CCN(c3ccccc3)CC2)cc1,24%[9.22 µM],/,?,11%[46 µM],-28%,24%[10 µM]
CCN(Cc1ccccc1)C(=O)C1CCN(S(=O)(=O)c2ccc3c(c2)CCCN3C(C)=O)CC1,/,/,/,18%[46 µM],/,/
Cn1c(SCC(=O)O)nnc1-c1ccc(NC(=O)c2ccc(Cl)c(Cl)c2)cc1,-22%[9.22 µM],/,-9%,/,-3%,-4%[10 µM]
COc1ccc(CCn2c(=O)[nH]c3cc(C(=O)NCCc4ccccc4)ccc3c2=O)cc1OC,20%,0%,14%,5%,-6%,-12%
CCCn1c(N)cc(=O)n(C)c1=O,14%,/,1%,-10%[46 µM],-4%,?
Cc1cc(=O)[nH]c(S/C=C/c2ccccc2)n1,4%,20µM*,-5%,-7%,0%,-83%
CCN(CC)S(=O)(=O)c1ccc2c(c1)N(CC(=O)N1CCN(c3cccc(C)c3)C(C)C1)C(=O)CO2 (centres undefined),/,/,/,5%[46 µM],/,/
CCC(C)NS(=O)(=O)c1ccc(OCC(=O)Nc2ccc3c(c2)OCO3)cc1 (centres undefined),9%[9.22 µM],-15%,1.3µM*,1%,0%,-9%
Cc1cc(SCC(=O)O)nc2ccccc12,-9%[9.22 µM],/,0%,14%[46 µM],-11%,1%[10 µM]
COc1ccc(C2NC(=O)NC(O)(C(F)(F)F)C2C(=O)c2ccccc2)cc1OC (centres undefined),-12%,-5%,32µM*,4%,-2%,-7%
C#CCOc1ccc(Cl)cc1/C=N/O,-3%[9.22 µM],?,7%,14%,-5%,1%
CCN(CC)CCCNC(=O)c1cc2c(Cl)nc3ccccc3c2s1,-18%,/,?,?,-12%,2%
O=C1Nc2ccccc2S/C1=C/NCc1ccccc1Cl,17%,/,4.5µM*,-15%[9.22 µM],0%,7%
CC[N+]1(C)CCC(=C2c3ccccc3CC(=O)c3sccc32)CC1 (centres undefined),17%,-7%,2%,24%,-7%,-1%
CC(Oc1ccccc1)C(=O)Nc1nc2c(s1)C(=O)CC(C)(C)C2 (centres undefined),4%,-24%,14µM*,18%,?,2%
Cc1cc(C(=O)O)ccc1-n1c(C)cc(C=C2C(=O)c3ccccc3C2=O)c1C,11%[9.22 µM],/,10µM*,/,?,1%[10 µM]
COc1ccc(N(CC(=O)NCCSCc2ccco2)S(=O)(=O)c2ccccc2)cc1,11%[9.22 µM],/,?,/,-15%,12%[10 µM]
C[Si](C)(C)O[Si](C)(C)C,-5%,/,/,?,/,9%
N#C/C(=N\Nc1ccc(S(=O)(=O)N2CCc3ccccc32)cc1)C(N)=S,?,/,6.3µM*,?,-4%,/
O=C(Oc1ccc2ccccc2c1Br)N1CCCCCC1,?,32µM*,-3%,?,-7%,-15%
CSc1ncccc1C(=O)NCc1ccc(C)cc1,-12%,14µM*,1%,6%,1%,0%[10 µM]
O=C(CN1CCN(c2ccccc2)CC1)Nc1ccc2c(c1)OCCO2,30%,/,9%,19%[46 µM],3%,-12%[10 µM]
CC1=CC(=O)c2ccccc2C1=O,-97%,?,14µM*!,?,-29%,-368%
COc1ccc(CSc2nc3ccccc3[nH]2)cc1,-24%,-20%,0%,15%,-3%,-100%
SMILES,HttQ103 aggreg,HPGD block,ALDH1A1 block,Lamin A splicing,KDM4E inh,HTT ATP protect
CCC(C)[C@@H](NC(=O)OC(C)(C)C)c1nnc(S(=O)(=O)Cc2cccc(C)c2)o1 (some centres undefined),?,14µM*,-4%,?,8%,-142%
O=C(CSc1nc2ccccc2nc1Cc1ccc(Cl)cc1)Nc1ccc2c(c1)OCO2,/,/,/,2%[46 µM],/,/
CCOC(=O)/C(C(=O)Nc1ccccc1Br)=C1/NC(C)(C)Cc2ccccc21,13%,-13%,28µM*,-1%,-6%,-9%[10 µM]
COc1cc(/C=C(/C#N)c2nc3ccccc3[nH]2)ccc1OCc1ccc(C(=O)O)o1,1%,?,-10%,-8%,5%,-23%
COc1ccc(CNC(=O)c2ccc(Br)o2)cc1,5%,25µM*,25µM*,1%,4%,-89%
CC(C)(C)c1nnc(NC(=S)Nc2ccccc2)s1,32%[9.22 µM],/,25µM*,?,-2%,14%[10 µM]
CSc1nc(N)c2c(C)c(C)sc2n1,3%,-5%,5%,-6%,4%,/
O=C(C1=C(O)C(=O)N(Cc2ccco2)C1c1cccs1)c1cccs1 (centres undefined),26%,-9%,?,-5%,-2%,17%[0.074 µM]
COc1ccc(OC)c(-c2nc3c(C)n[nH]c(=O)c3[nH]2)c1,13µM*,-28%,-6%,?,?,-24%[10 µM]
COc1ccc(-n2cnc(N)c2C(=O)c2cccc([N+](=O)[O-])c2)cc1,8.9µM*,-11%,-4%,?,1%,10%[10 µM]
CCN(CC)S(=O)(=O)N1CCC(C(=O)NCCN2CCOCC2)CC1,1%,-15%,10µM*,7%,-6%,4%
Cc1ccc(C(=O)C(C)OC(=O)c2n[nH]c(=O)c3ccccc23)cc1 (centres undefined),14%,14µM*,16%,4%,0%,5%
Cc1cc(-c2nsc(=O)o2)c(S(C)(=O)=O)s1,-9%,4.5µM*,2.8µM*,-9%,-1%,-2%[10 µM]
CCCCN1C(=O)CC(Sc2ccccc2C(=O)O)C1=O (centres undefined),6%,2%,?,2%,-5%,-25%
O=C(c1ccc(=O)oc1)N1CCCc2ccccc21,16%,?,10µM*,11%,14µM*,-9%[0.074 µM]
Cc1ccc(C(=O)NC(=S)Nc2ccc(S(=O)(=O)N(C)c3ccccc3)cc2)cc1,-5%,-7%,11µM*,6%,9%,-15%
O=C(Nc1nc(-c2cccs2)cs1)c1cccc(S(=O)(=O)N2CCCCC2)c1,?,-14%,1%,?,?,18%[1.9 µM]
O=C(COc1nnnc2ccccc12)N1CCCc2ccccc21,4.5µM*,4%,-3%,11%,5%,13%[10 µM]
S=C(NCc1ccccc1)N1CCn2cccc2C1c1cccnc1 (centres undefined),-7%,/,3.5µM*,/,-3%,-18%
c1ccc(CSc2ccc(-c3cccs3)nn2)nc1,0.032µM*,/,-5%,/,-8%,-94%
COc1ccc(CNC(=O)CCS(=O)(=O)c2cccc3nonc23)cc1,6.3µM*,-6%,18µM*,0%,-11%,3.5µM*
COc1ccc(CNC(=O)CN(Cc2ccc(OC)cc2)C(=O)c2csnn2)cc1,4%[9.22 µM],/,2.2µM*,/,-7%,-21%[10 µM]
